In all, about 5,500 compounds went through this assay and about 2,000 (36%) were called active. About 18% were inconclusive and are not listed. Cut-off read from the data, not from the text of the source: active = normalized growth mostly below about 0.91 (no sharp cut-off); inconclusive = no clear call, values can overlap the other calls; inactive = mostly above about 0.92. The list shows a part of the results.
Assay: chemical genetic growth profiling, strain panel (AID 1159580);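 note: tested at 20 µM; growth read once vehicle control cultures reached saturation at 30 °C; 1 = growth at the plate median or of vehicle wells; lower values mean less growth of the strain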
Details: S. cerevisiae deletion strains, growth OD

Measured: normalized growth

Cc1ccc(Sc2c(Sc3ccc(C)cc3)c(=O)c2=O)cc1
inactive: locus YAR019C, strain CDC15, active compounds read low 0.898 | locus YBL105C, strain PKC1, active compounds read low 0.982 | locus YBR135W, strain CKS1, active compounds read low 0.961 | locus YBR136W, strain MEC1, active compounds read low 0.968 | locus YBR160W, strain CDC28, active compounds read low 0.958 | locus YDL017W, strain CDC7, active compounds read low 0.971 | locus YDL028C, strain MPS1, active compounds read low 0.961 | locus YDL101C, strain DUN1, active compounds read low 0.915 | locus YDL108W, strain KIN28, active compounds read low 0.964 | locus YDL132W, strain cdc53, active compounds read low 0.936 | locus YDR052C, strain DBF4, active compounds read low 0.974 | locus YDR226W, strain ADK1, active compounds read low 0.968 | locus YFL009W, strain cdc4, active compounds read low 0.946 | locus YFR003C, strain YPI1, active compounds read low 0.969 | locus YFR028C, strain CDC14, active compounds read low 0.958 | locus YIL147C, strain SLN1, active compounds read low 0.964 | locus YJL128C, strain PBS2, active compounds read low 0.949 | locus YJR016C, strain ILV3, active compounds read low 0.976 | locus YKL193C, strain SDS22, active compounds read low 0.948 | locus YMR001C, strain CDC5, active compounds read low 0.952 | locus YMR277W, strain FCP1, active compounds read low 0.882 | locus YNL006W, strain LST8, active compounds read low 0.949 | locus YNL161W, strain CBK1, active compounds read low 0.966 | locus YNL207W, strain RIO2, active compounds read low 0.973 | locus YOR329C, strain SCD5, active compounds read low 0.978 | locus YPL209C, strain IPL1, active compounds read low 0.965 | locus YPR025C, strain CCL1, active compounds read low 0.957 | locus YPR106W, strain ISR1, active compounds read low 0.967 | locus YPR111W, strain DBF20, active compounds read low 0.952 | strain NNK1, active compounds read low 0.963 | strain TSCII, active compounds read low 0.914
active: locus YDL214C, strain PRR2, active compounds read low 0.184 | locus YDR477W, strain SNF1, active compounds read low 0.226 | locus YER123W, strain YCK3, active compounds read low 0.14 | locus YER133W, strain GLC7, active compounds read low 0.237 | locus YFR019W, strain FAB1, active compounds read low 0.128 | locus YGR040W, strain KSS1, active compounds read low 0.285 | locus YGR052W, strain FMP48, active compounds read low 0.228 | locus YGR092W, strain DBF2, active compounds read low 0.427 | locus YHR030C, strain SLT2, active compounds read low 0.132 | locus YHR079C, strain IRE1, active compounds read low 0.171 | locus YHR082C, strain KSP1, active compounds read low 0.155 | locus YHR205W, strain SCH9, active compounds read low 0.0561 | locus YJL095W, strain BCK1, active compounds read low 0.172 | locus YJL157C, strain FAR1, active compounds read low 0.168 | locus YJR066W, strain TOR1 (second series), active compounds read low 0.135 | locus YJR066W, strain TOR1, active compounds read low 0.129 | locus YKL048C, strain ELM1, active compounds read low 0.599 | locus YKL067W, strain YNK1, active compounds read low 0.287 | locus YKL101W, strain HSL1, active compounds read low 0.447 | locus YKL203C, strain TOR2, active compounds read low 0.551 | locus YLR113W, strain HOG1, active compounds read low 0.186 | locus YLR133W, strain CKI1, active compounds read low 0.267 | locus YLR403W, strain SFP1, active compounds read low 0.161 | locus YML070W, strain DAK1, active compounds read low 0.135 | locus YMR205C, strain PFK2 (second series), active compounds read low 0.486 | locus YNL020C, strain ARK1, active compounds read low 0.319 | locus YNL183C, strain NPR1, active compounds read low 0.173 | locus YNL307C, strain MCK1 (second series), active compounds read low 0.267 | locus YOL136C, strain PFK27, active compounds read low 0.118 | locus YOR061W, strain CKA2, active compounds read low 0.427 | locus YOR119C, strain RIO1, active compounds read low 0.636 | locus YOR231W, strain MKK1, active compounds read low 0.224 | locus YPL031C, strain PHO85, active compounds read low 0.144 | locus YPL153C, strain RAD53, active compounds read low 0.178 | locus YPL204W, strain HRR25, active compounds read low 0.197 | locus YPL256C, strain CLN2, active compounds read low 0.172

From PubChem BioAssay AID1159580 (chemical genetic matrix, 2015)
